Drawing on PubChem BioAssay (NCI), this text covers growth for eight compounds.

The panel holds about 83,000 compounds, 20% with a hit somewhere; the sample as a whole holds those more often.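 Testing used 96-well plates and a 48-hour single-concentration exposure. Example: -40 means 40% of the starting cells died.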 Values without a mark were called inactive. Calls of active or inactive are those of the source. The calls were made as follows: active = growth percent below 10; inactive = the rest.

Among the test systems are NCI-H23 lung; NCI-H226 lung; NCI-H322M lung; HOP-62 NSCLC; NCI-H460 lung; HOP-92 NSCLC; NCI-H522 lung; 786-0 renal; COLO 205 colon; DU-145 prostate; K-562 leukemia; MALME-3M melanoma; MDA-MB-231 breast; RXF 393 renal; SF-268 CNS; SF-295 CNS; SF-539 CNS; UACC-257 melanoma; M14 melanoma.
Holding throughout (experiment): NCI-60 one-dose screen, 48 h (100 = growth as untreated, 0 = no growth, -100 = all killed)
Conditions in all cases: 10 µM

For the compound `O=[N+]([O-])c1ccc(-c2nc(Cl)c3c(n2)CCCC3)o1`, the growth is 88.5% with NCI-H23 lung; 63.6% with NCI-H226 lung; 102% in the assay on NCI-H322M lung; 64% in the assay on HOP-62 NSCLC; 34% with NCI-H460 lung; 85.2% with HOP-92 NSCLC. Also, the growth with NCI-H522 lung was -41.3% (active); in the assay on 786-0 renal, 107%; with COLO 205 colon, 68.5%; in the assay with DU-145 prostate, 31.4%; in the assay with K-562 leukemia it was 73.2%; in the assay with MALME-3M melanoma, 41.4%. The growth in the assay on MDA-MB-231 breast was 109%; with RXF 393 renal, 93.8%; with SF-268 CNS it was 88.5%; in the assay with SF-295 CNS it was 115%; in the assay with SF-539 CNS, 94.6%; in the assay with UACC-257 melanoma it was 82.5%. The growth in the assay on M14 melanoma is 71.3%.
Take `COc1ccc(-c2cc(=O)n(-c3nc4ccccc4[nH]3)[nH]2)cc1OC`: the growth with NCI-H23 lung was 80.4%; in the assay on NCI-H226 lung it was 85.1%; in the assay with NCI-H322M lung, 66.6%; in the assay with HOP-62 NSCLC, 71.6%; in the assay with NCI-H460 lung, 41.4%; with HOP-92 NSCLC, 17.4%. Besides, the growth was 49.2% with NCI-H522 lung; 83% with 786-0 renal; 113% in the assay on COLO 205 colon; 83% in the assay on DU-145 prostate; 26.5% in the assay with K-562 leukemia; 67.2% with MALME-3M melanoma. Further, the growth was 94.5% with MDA-MB-231 breast; 3.51% (active) in the assay on RXF 393 renal; 72.3% with SF-268 CNS; -12.8% (active) with SF-295 CNS; 71.3% in the assay with SF-539 CNS; 89.2% in the assay with UACC-257 melanoma. Moreover, the growth in the assay on M14 melanoma is 54.5%.
Regarding `O=S(=O)(NCCO)c1ccc(OCCOc2ccc(S(=O)(=O)NCCO)cc2)cc1`, the growth in the assay on NCI-H23 lung was 96.6%; in the assay with NCI-H226 lung, 91.3%; in the assay on NCI-H322M lung it was 90.4%; in the assay with HOP-62 NSCLC it was 90.7%; with NCI-H460 lung, 111%; in the assay with HOP-92 NSCLC, 81.1%. Besides, the growth in the assay on NCI-H522 lung is 91.7%; in the assay on 786-0 renal, 96.9%; in the assay on COLO 205 colon it was 104%; in the assay with DU-145 prostate, 107%; in the assay with K-562 leukemia, 106%; with MALME-3M melanoma, 87%. Further, the growth in the assay with MDA-MB-231 breast is 89.6%; with RXF 393 renal, 102%; in the assay with SF-268 CNS, 102%; in the assay with SF-295 CNS, 98.1%; with SF-539 CNS it was 94.4%; with UACC-257 melanoma, 95%. Besides, the growth with M14 melanoma is 102%.
As for `COc1cc(/C=C/C(=O)c2cc(-c3ccc(C(F)(F)F)cc3)ccc2O)cc(OC)c1OC`, the growth is 64.3% in the assay on NCI-H23 lung; 84.1% with NCI-H226 lung; 82.1% in the assay with NCI-H322M lung; 98.7% with HOP-62 NSCLC; 56.5% in the assay with NCI-H460 lung; 63.1% in the assay with HOP-92 NSCLC. For the same compound, the growth in the assay with NCI-H522 lung is 40.8%; in the assay with 786-0 renal it was 80.3%; with COLO 205 colon it was 71.6%; in the assay on DU-145 prostate it was 81%; in the assay on K-562 leukemia, 41%; in the assay on MDA-MB-231 breast, 61.3%. For the same compound, the growth is 61% with RXF 393 renal; 76.2% in the assay with SF-268 CNS; 78.1% in the assay with SF-295 CNS; 92.3% with SF-539 CNS; 82.5% with UACC-257 melanoma; 81.8% with M14 melanoma.
As for `COc1cc(-c2nc3ccccc3[nH]2)ccc1OCC(=O)N=Nc1c(O)[nH]c2ccccc12`, the growth is 90% in the assay on NCI-H23 lung; 105% in the assay on NCI-H226 lung; 96% with NCI-H322M lung; 99.6% in the assay with HOP-62 NSCLC; 109% with NCI-H460 lung; 78.1% in the assay with HOP-92 NSCLC. The growth in the assay on NCI-H522 lung was 80.1%; in the assay on 786-0 renal, 97.8%; in the assay on COLO 205 colon, 74.6%; in the assay with DU-145 prostate, 99.7%; in the assay with K-562 leukemia it was 17.5%; in the assay on MALME-3M melanoma, 54.6%. Besides, the growth in the assay with MDA-MB-231 breast is 88.8%; in the assay on RXF 393 renal, 106%; with SF-268 CNS, 94.1%; in the assay with SF-295 CNS, 95.9%; in the assay with SF-539 CNS, 97.8%; in the assay with UACC-257 melanoma it was 105%. In the assay with M14 melanoma, the growth was 83.3%.
For `CCc1cc2n(n1)-c1ncc(C(=O)OC)cc1Oc1ccccc1-2`, the growth in the assay with NCI-H23 lung was 104%; in the assay on NCI-H226 lung, 99.8%; with NCI-H322M lung, 108%; in the assay on HOP-62 NSCLC, 95.4%; with NCI-H460 lung it was 104%; with HOP-92 NSCLC, 86.2%. The growth with NCI-H522 lung was 94.2%; in the assay with 786-0 renal, 100%; with COLO 205 colon, 116%; in the assay on DU-145 prostate it was 111%; in the assay on K-562 leukemia, 102%; in the assay with MALME-3M melanoma, 120%. The growth with MDA-MB-231 breast was 102%; in the assay with RXF 393 renal, 114%; in the assay with SF-268 CNS it was 103%; in the assay on SF-295 CNS, 101%; in the assay on SF-539 CNS it was 97.9%; in the assay with UACC-257 melanoma, 104%. Also, the growth in the assay on M14 melanoma is 108%.
Take `O/N=C1\CCC2CCCCC2C1` (stereo unspecified): the growth is 103% in the assay on NCI-H23 lung; 103% in the assay on NCI-H226 lung; 106% in the assay on NCI-H322M lung; 108% with HOP-62 NSCLC; 103% with NCI-H460 lung; 82.9% with HOP-92 NSCLC. In addition, the growth is 93.4% with NCI-H522 lung; 105% with 786-0 renal; 114% in the assay on COLO 205 colon; 113% in the assay on DU-145 prostate; 106% in the assay on K-562 leukemia; 98.2% in the assay with MALME-3M melanoma. In addition, the growth with MDA-MB-231 breast was 114%; with RXF 393 renal, 104%; with SF-268 CNS, 103%; in the assay on SF-295 CNS it was 93.6%; in the assay with SF-539 CNS, 88.8%; in the assay on UACC-257 melanoma it was 107%. Further, the growth with M14 melanoma was 102%.
Take `CC(C)c1[nH]nc2c(NCc3ccc(-c4ccccn4)cc3)nc(SCCN)nc12`: the growth in the assay with NCI-H23 lung is -34.8% (active); in the assay with NCI-H226 lung, -0.633% (active); in the assay on NCI-H322M lung, 10.3%; with HOP-62 NSCLC, -15.3% (active); with NCI-H460 lung, 3.31% (active); in the assay with HOP-92 NSCLC, -11.1% (active). Further, the growth with NCI-H522 lung was -54.8% (active); in the assay with 786-0 renal, 6.26% (active); with COLO 205 colon, -48.2% (active); with DU-145 prostate, 5.83% (active); with K-562 leukemia it was 3.89% (active); in the assay on MALME-3M melanoma it was -41.3% (active). Also, the growth in the assay with MDA-MB-231 breast was 5.07% (active); with RXF 393 renal it was -71.4% (active); with SF-268 CNS, -0.883% (active); with SF-295 CNS it was 4.57% (active); with SF-539 CNS it was -54.4% (active); in the assay on UACC-257 melanoma, 1.34% (active). In addition, the growth in the assay with M14 melanoma was -43.1% (active).
